Shown are actives, neighbours in structure and some others; about 0.35% of the full set was active somewhere.
MBNL1-CUG inh: inhibitors of human MBNL1 binding to CUG repeat RNA | TR-FRET MBNL1-His/biotin-(CUG)12 binding, 665/545 ratio | Q9NR56 | 280,000 tested, 0.036% active | Potency, µM (titrated, usually from 57.5 µM), for inactives: at the top dose activity change, negative = inhibition, most hits filed as inhibitors; active means well fitted inhibition curve with a large enough effect in the signal ratio, with a control signal flat, not every such curve was filed as active; inconclusive means small, poorly fitted or top-dose-only effect, or effect the other way, or a change in a side signal; inactive means no such curve, though single readings can be large or run the other way; the % refers to the signal ratio; further: potency means the concentration at half of the fitted maximal effect; on the % scale 0 is the no-effect control and ±100 the full control effect
Target sequence (Q9NR56 whole entry, looked up): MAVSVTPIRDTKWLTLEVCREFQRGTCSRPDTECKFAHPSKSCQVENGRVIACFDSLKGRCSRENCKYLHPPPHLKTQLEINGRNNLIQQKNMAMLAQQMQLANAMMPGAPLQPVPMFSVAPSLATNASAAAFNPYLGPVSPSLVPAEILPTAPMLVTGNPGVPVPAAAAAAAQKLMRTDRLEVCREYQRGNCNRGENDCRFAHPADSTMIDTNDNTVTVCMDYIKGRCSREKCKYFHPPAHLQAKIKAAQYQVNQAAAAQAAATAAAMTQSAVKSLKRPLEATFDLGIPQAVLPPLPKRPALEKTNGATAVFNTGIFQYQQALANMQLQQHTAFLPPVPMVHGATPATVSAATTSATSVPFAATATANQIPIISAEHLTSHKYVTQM
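TR-FRET readout: Ex 340 nm, 665/545 nm emission ratio, normalized to buffer-only (basal) and MBNL1-(CUG)12 controls. Complex of MBNL1-His with Biotin-(CUG)12, compounds 92 nM–58 uM, incubated 60 min at room temperature.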
B2AR arrestin: recruits beta-arrestin to the human beta2-adrenergic receptor | P07550 | beta-arrestin recruitment to beta2AR, cell-based reporter | 330,000 tested, 0.02% active | Potency, µM (top dose mostly 46.1 µM), for inactives: at the highest dose activation, most hits filed as activators;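 further: potency means the concentration at half of the fitted maximal effect; 0% = DMSO controls and full agonism = EC100 isoproterenol or metaproterenol; nearly all actives have a fitted effect of over 65% in size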
GLS inh: blocks human kidney-isoform glutaminase activity; GLS enzymatic activity, qHTS titration; Potency, µM (titrated, usually from 45.5 µM), inactives show at the top dose activity change, negative = inhibition, usual class: inhibitors; 410,000 tested, 0.21% active; AID 624170; further: potency means the concentration at half of the fitted maximal effect; on the % scale 0 is the no-effect control and ±100 the full control effect
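Glutamate formation by hKGA was monitored fluorometrically using coupled glutamate oxidase, HRP and Amplex Red. Substrate was added as 1 mM L-glutamine solution; incubation was 30 min at RT after an initial read.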
BCR signal inh: inhibitors of chronic active B-cell receptor signaling | ABC-DLBCL IkBa-CBG/CBR reporter, luminescence ratio, 4 h | Potency, µM (series often up to 46.1 µM), for the others: at the top dose activity change, negative = inhibition, actives largely listed as inhibitors | 340,000 tested, 0.05% active; active means well fitted inhibition curve with a large enough effect in the signal ratio, with a control signal flat, not every such curve was filed as active; inconclusive means small, poorly fitted or top-dose-only effect, or effect the other way, or a change in a side signal; the % refers to the signal ratio;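 further: potency means the concentration at half of the fitted maximal effect; plate controls were basal doxycycline-induced cells for no effect and cells given 10 µM MG132 for full effect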
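Concentration-response series (up to 46 uM) were applied to TMD8 dual-reporter cells for 4 h at 37C with doxycycline. Green/red ratio, after filter-overlap correction, defined %Activity; red signal alone was normalised to basal cells and zero luminescence.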
Anesthetic bind: candidate novel general anesthetic via apoferritin binding. P02791. apoferritin/1-aminoanthracene competitive binding, fluorescence. Potency, µM (titrated, usually from 77.5 µM), for inactives: at the highest dose activity change, negative = displacement, actives largely listed as inhibitors. 350,000 tested, 0.074% active; further: potency means the concentration at half of the fitted maximal effect; on the % scale 0 is the no-effect control and ±100 the full control effect; nearly all actives have a fitted effect of over 20% in size
Target sequence (P02791 2-175 limits assumed): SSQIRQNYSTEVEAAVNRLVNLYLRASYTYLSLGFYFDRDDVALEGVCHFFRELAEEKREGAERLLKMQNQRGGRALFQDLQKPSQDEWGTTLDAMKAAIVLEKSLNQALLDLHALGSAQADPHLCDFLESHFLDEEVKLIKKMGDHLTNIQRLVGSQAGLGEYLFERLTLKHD
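Horse-spleen apoferritin (10 uM) in 50% saturated 1-aminoanthracene in PBS was incubated 10 min at room temperature with compound. Fluorescence (ex 380, em 535 nm) was normalized to free and bound 1-AMA, with concentration-response fitted by a four-parameter Hill equation.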
MBNL1 TRFRET: confirmation of inhibitors of human MBNL1-poly(CUG) RNA binding | shares compounds with MBNL1-CUG inh | TR-FRET MBNL1-His / biotin-(CUG)12 binding, 60 min | 140 tested, 50% active | AID 493199 | Potency, µM (doses to about 57.6 µM), for inactives: at the top dose activity change, negative = inhibition, usual class: inhibitors
MBNL1 AlphaScrn: confirmation of MBNL1-(CUG)12 RNA binding inhibitors, orthogonal format; shares compounds with MBNL1-CUG inh; AlphaScreen MBNL1-His / biotin-(CUG)12 binding; Potency, µM (series often up to 57.7 µM), for the others: at the highest dose activity, negative = inhibition, hits mostly inhibitors; 140 tested, 30% active
Menin-MLL HTRF: hit in HTRF counterscreen for MBNL1-poly(CUG) binding inhibitors; shares compounds with MBNL1-CUG inh; Potency, µM (doses to about 57.6 µM), inactives show at the top dose activity, negative = inhibition, most hits filed as inhibitors; 120 tested, 20% active; His-Menin/biotin-MLL peptide TR-FRET counterscreen; AID 651843
Active calls of the source: *; u = inconclusive; x = not tested or not shown; [ ] = remark or other dose. Unless noted, the call rests on the fitted dose curve; in most records, active means well fitted curve in the direction sought with a large enough effect; inconclusive means small, poorly fitted or top-dose-only effect, or another doubt; inactive means no such curve, though single readings can be large; an effect the other way counts as inactive or inconclusive.

SMILES | MBNL1-CUG inh | B2AR arrestin | GLS inh | BCR signal inh | Anesthetic bind | MBNL1 TRFRET | MBNL1 AlphaScrn | Menin-MLL HTRF
COc1cc(/C=C/C(=O)OC(C)C(=O)Nc2c(C)n(C)n(-c3ccccc3)c2=O)ccc1O (stereo unspecified) | x | -0.2% | u | 1.3% | x | x | x | x
O=S(=O)(N/N=C\c1ccc(-c2ccccc2Cl)o1)c1ccccc1 | 20µM* | -1.3% | -4.9% | 0.3% | -4.9% | 7.6% | -11.3% | 6.8%
Oc1ccc(/C=N/Nc2nccnc2Cl)c(O)c1 | u | -0.8% | 18.3% | u | -23.4% | u | 6.51µM* | 16.8%
COc1ccccc1NC(=O)Nc1ccnn1Cc1cccs1 | 3.98µM* | 0.4% | 11.4% | 0.6% | -19.8% | 1.3µM* | 0.651µM* | 10.3µM*
COc1cccc(NC2=CC(c3ccc(C(C)C)cc3)N(c3cccc(OC)c3)C2=O)c1 (stereo unspecified) | x | x | 14.2% | x | 2.0% | x | x | x
COC(=O)c1ccc(=O)c2nc3/c(=C/O)c(O)cc(=O)c3[nH]c12 | u | -0.2% | 5.01µM* | u | -12.9% | 0.259µM* | 0.291µM* | 5.2%
CCOC(=O)c1noc2nc(C)n(CC(=O)NC(C)CC)c(=O)c12 (stereo unspecified) | x | x | -38.1% | x | -3.7% | x | x | x
CCN1C(=O)c2ccccc2C1Nc1cccc(OCCN2CCCCC2)c1 (stereo unspecified) | x | x | 18.6% | x | x | x | x | x
C=CCn1c(NS(=O)(=O)c2ccccc2)c(S(=O)(=O)c2ccc(C)cc2)c2nc3ccccc3nc21 | 20µM* | 0.0% | 1.2% | u | -4.0% | 4.0% | u | 0.2%
CCn1c(SCC(=O)Nc2nc(C)c(C)s2)nnc1-c1cccs1 | 39.8µM* | -0.5% | 2.8% | 3.4% | -5.4% | -3.6% | -11.6% | 2.4%
CCOC(=O)c1c(NC(=O)c2ccccc2)sc2c1CCc1ccccc1-2 | -3.0%[11.5 µM] | -0.6% | -9.3% | 3.5% | 1.1% | x | x | x
c1ccc(OCc2nnc3n2N=C(c2ccccc2)CS3)cc1 | -10.1% | -1.1% | 2.5% | -8.1% | u | x | x | x
Cc1ccc(S(=O)(=O)N2CCCc3cc(NS(=O)(=O)c4ccc(F)c(C)c4)ccc32)cc1 | x | x | 1.7% | x | 44.4% | x | x | x
CC1=C(c2ccc(C)c(C)c2)S(=O)(=O)N=C1N1CCN(c2cccc(C(F)(F)F)c2)CC1 | x | x | -2.4% | x | u | x | x | x
CS(=O)(=O)N(CC(=O)Nc1ccc(Br)cc1)c1ccccc1Br | x | x | 4.4% | 16.6% | 5.9% | x | x | x
CC1(C)S[C@@H]2[C@H](NC(=O)Cc3ccccc3)C(=O)N2[C@H]1C(=O)O | 15.1% | -0.2% | 1.2% | -1.3% | -6.2% | x | x | x
C=C1c2cccc(O)c2C(O)=C2C(=O)[C@@]3(O)C(O)=C(C(N)=O)C(=O)[C@@H](N(C)C)[C@@H]3[C@@H](O)[C@H]12 | x | x | u | x | -10.1%[29.3 µM] | x | x | x
COc1ccc(NC(=O)NC(C(F)(F)F)C(F)(F)F)cc1 | 31.6µM* | 0.6% | 6.0% | u | 1.2% | u | -2.4% | u
CC1=C(C(=O)OCCN(Cc2ccccc2)c2ccccc2)C(c2cccc([N+](=O)[O-])c2)C(P2(=O)OCC(C)(C)CO2)=C(C)N1 (stereo unspecified) | x | x | 0.5% | x | x | x | x | x
COc1ccc(C(c2c(C)[nH]n(-c3ccccc3)c2=O)c2c(C)[nH]n(-c3ccccc3)c2=O)cc1OC | 39.8µM* | -0.6% | 2.8% | 14.0% | -4.2% | u | u | 3.6%
COc1ccc(CCNC(=O)C2CC(=O)N(c3ccccc3)C2)cc1OC (stereo unspecified) | 11.2% | -0.2% | 4.6% | 3.3% | 5.6% | -4.9% | -2.1% | 1.3%
COc1cc(C(=O)Nc2ccc3nc(N4CCN(C)CC4)cc(C)c3c2)cc(OC)c1OC | 22.4µM* | 0.3% | 11.5% | u | -5.3% | 10.3µM* | -12.0% | 29.1µM*
COc1cc(-c2nn3c(C4CCCCC4)nnc3s2)cc(OC)c1OC | 4.1% | 0.2% | 0.9% | u | -12.8% | x | x | x
C/C1=C2N=C(/C=C3N=C(/C(C)=C4\[N-][C@@](C)([C@@H]5N=C1[C@](C)(CCC(=O)NCC(C)OP(=O)(O)O[C@H]1[C@@H](O)[C@@H](n6cnc7cc(C)c(C)cc76)O[C@@H]1CO)[C@H]5CC(N)=O)[C@@](C)(CC(N)=O)[C@@H]4CCC(N)=O)[C@@](C)(CC(N)=O)[C@@H]\3CCC(N)=O)C(C)(C)[C@@H]/2CCC(N)=O.CC(=O)O.[Co] (stereo partly specified) | x | x | x | x | x | x | x | 93.7%
COc1ccccc1NC(=O)Nc1ccnn1C1CCCCC1 | -0.9% | -2.6% | 9.3% | 2.8% | -12.4% | -7.1% | -16.8% | 0.1%
SMILES | MBNL1-CUG inh | B2AR arrestin | GLS inh | BCR signal inh | Anesthetic bind | MBNL1 TRFRET | MBNL1 AlphaScrn | Menin-MLL HTRF
COc1ccc(N2CCN(C(=O)c3cc(S(=O)(=O)N4CCC(C)CC4)cn3C)CC2)cc1 | x | x | 46.0% | x | 2.0% | x | x | x
CN1CCc2cc(NC(=O)Nc3cccnc3)ccc21 | x | x | x | x | x | u | -39.0% | x
COc1ccc(N(Cc2cccs2)C(=O)c2ccc(Br)o2)cc1 | x | x | 7.9% | x | 2.4% | x | x | x
CC(=O)c1ccc(NC(=O)Nc2cccnc2)cc1 | 28.2µM* | 0.3% | -1.3% | -6.5% | -6.9% | 20.6µM* | -9.3% | 29.1µM*
O=S(=O)(Nc1c(S(=O)(=O)c2ccccc2)c2nc3ccccc3nc2n1C1CCCCC1)c1ccccc1 | x | 4.1% | -16.8% | u | 4.5% | x | x | x
C[N+]1(C)CCC(OC(=O)CC(O)(c2ccccc2)C2CCCC2)C1 (stereo unspecified) | x | x | -0.7% | x | x | x | x | x
Cc1ccc(NC(=O)CSc2ncc(S(=O)(=O)c3ccccc3)c(=O)[nH]2)cc1C | 25.1µM* | -0.7% | 15.5% | u | -3.4% | u | u | 6.1%
O=C(CN1CCN(c2ccccc2O)CC1)NCCCc1ccccc1 | -3.3% | 0.2% | 5.01µM* | -16.6% | -9.4% | x | x | x
COc1ccc(CN2CCN(c3cccc(C)c3C)CC2)cc1OC | 25.1µM* | 0.3% | x | u | -0.7% | 16.3µM* | -25.5% | u
C/C1=C2/[N-]C(C(CC(N)=O)[C@@]2(C)CCC(=O)NCC(C)OP(=O)([O-])O[C@H]2[C@@H](O)[C@@H](n3cnc4cc(C)c(C)cc43)O[C@@H]2CO)[C@]2(C)N=C(/C(C)=C3N=C(/C=C4N=C1C(CCC(N)=O)C\4(C)C)[C@@H](CCC(N)=O)[C@]\3(C)CC(N)=O)[C@@H](CCC(N)=O)[C@]2(C)CC(N)=O.CC(=O)O.[Co] (stereo partly specified) | x | x | -14.1% | x | x | 8.19µM* | 2.59µM* | x
